# TGFb inhibitor: blocks TGF-b signaling; AID 588855; HepG2 CAGA-GFP TGF-b/SMAD3 reporter, GFP fluorescence, 18 h; TGF-beta stimulated, 500 pg/mL final; Potency, µM (series often up to 46.1 µM), for the others: top-dose activity, negative = inhibition, hits mostly inhibitors; hit rate 1.2% among 410,000; further: on the % scale 0 is the no-effect control and ±100 the full control effect; nearly all actives have a fitted effect of over 65% in size
#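 Per well, imaged GFP fluorescence of HEPG2 CAGA-GFP cells gives the signal; cells get compound, then TGF-beta (500 pg/mL final), 18 h at 37 degrees C; %Activity versus -TGF-beta and +DMSO controls.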
# HepG2 viability: kills HepG2 cells in TGF-b inhibitor counter-screen. hit rate 0.76% among 410,000. HepG2 CAGA-GFP viability, ATP luminescence, 18 h. Potency, µM (doses to about 46.1 µM), for inactives: top-dose activity change, negative = cytotoxicity, usual class: cytotoxic
#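 HepG2 CAGA-GFP cells (1000/well, DMEM with 1% FBS) received compound, then TGF-beta at 500 pg/mL final, and were incubated 18 hours at 37 degrees C. Viability was read by CellTiter-Glo luminescence. Media-only wells were set as complete cell-killing and DMSO as no toxicity.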
# ATXN2 expr inh: reduces ATXN2 reporter expression in HEK-293 cells; HEK-293 ATXN2-luciferase reporter, luminescence, 24 h; Potency, µM (series often up to 57 µM), for the others: at the top dose activity change, negative = inhibition, most hits filed as inhibitors; hit rate 0.72% among 360,000; AID 1745845; further: on the % scale 0 is the no-effect control and ±100 the full control effect; nearly all actives have a fitted effect of over 55% in size
#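 qHTS (up to 57 uM final) was run with 24 h compound exposure of reporter cells at 37 °C. Each well was multiplexed: SteadyGlo luminescence measured ATXN2-luciferase expression after a fluorogenic Gly-Phe-AFC viability readout (25 uM final).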
# S2 tox: viability counter-screen for ATXN expression inhibitors; S2 cells (HEK-293 line with an ATXN2-luciferase reporter) viability, CellTiter-Fluor protease fluorescence, 24 h; Potency, µM (series often up to 56.7 µM), hits mostly cytotoxic; hit rate 0.49% among 400,000; further: nearly all actives have a fitted effect of over 40% in size
# KB-V1 cytotox: KB-V1 MDR subline cytotoxicity; Potency, µM (highest dose often 46.1 µM), hits mostly cytotoxic; hit rate 3.4% among 400,000; KB-V1 MDR cells viability, CellTiter-Glo, 72 h; further: on the % scale 0 is the no-effect control and ±100 the full control effect; nearly all actives have a fitted effect of over 60% in size
#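 KB-V1 cells (P-gp-expressing MDR subline of KB-3-1) in phenol-red-free DMEM with 10% FBS were exposed to library compounds over a concentration series for 72 h at 37 degrees C. Viability read by CellTiter-Glo luminescence; concentration-effect curves fitted after normalization.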
# KB-3-1 cytotox: KB-3-1 parental cell cytotoxicity | AID 1347075 | hit rate 1.4% among 400,000 | Potency, µM (highest dose often 46.1 µM), most hits filed as cytotoxic | KB-3-1 viability, CellTiter-Glo ATP luminescence, 72 h; further: on the % scale 0 is the no-effect control and ±100 the full control effect; nearly all actives have a fitted effect of over 60% in size
#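 72 h, 37 °C compound treatment of KB-3-1 parental cells; CellTiter-Glo added, 10 min, luminescence read. Data corrected against DMSO-only plates and normalized before curve fitting.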
# Active calls of the source: *; i = inactive; ? = inconclusive; nt = not tested or not shown; [ ] = another dose, or the depositor's remark. In the library only some 5.9% were active in any assay of this set; here they are far more common. The call rests on the fitted dose curve; in most records, active means well fitted curve in the direction sought with a large enough effect; inconclusive means small, poorly fitted or top-dose-only effect, or another doubt; inactive means no such curve, though single readings can be large; an effect the other way counts as inactive or inconclusive. Potency means the concentration at half of the fitted maximal effect.
SMILES,TGFb inhibitor,HepG2 viability,ATXN2 expr inh,S2 tox,KB-V1 cytotox,KB-3-1 cytotox
CCC(=O)N1CCCC(C)(C(=O)Nc2ccc3oc(CC)nc3c2)C1 (stereo not given),3%,0%,2%,i,i,i
c1ccc(-c2nnc(NC3=NCCC3)o2)cc1,-5%,-17%,?,i,i,i
CCOc1ccc(NC(=S)Nc2cc(OC)c(Cl)cc2OC)cc1,?,1%,-17%,i,16µM*,i
CCC(=O)NC(c1cc(Cl)c2cccnc2c1O)C1CC1 (stereo not given),2µM*,-23%,?,?,?,?
C=Cc1ccc(CN2C(=O)c3ccccc3Sc3ccc(C(=O)OCc4ccco4)cc32)cc1,5%,-4%,3%,i,?,i
COc1ccccc1-n1nnnc1SCC(=O)Nc1ccccc1,-15%,-16%,-5%,i,?,i
CN1CCN(C(=S)c2ccc(-c3cc(Cl)ccc3Cl)o2)CC1,?,-48%,nt,i,i,i
O=C(CSc1nc2ccccc2c(=O)n1CCCN1CCOCC1)Nc1ccc(F)c(Cl)c1,-24%,-32%,?,?,i,i
CSc1ccccc1C(=O)OCC(=O)Nc1ccc(N2CCOCC2)cc1,9%,6%,3%,i,21µM*,i
O=C(NC1CCCC1)c1cc(COc2ccc3ncccc3c2)on1,-22%,-14%,-26%,i,?,i
COc1ccc2nc(NN=C(C)c3ccccn3)cc(C)c2c1,1.1µM*,-55%,?,7.5µM*,1.2µM*,?
COc1ccc(NC(=O)Cc2nnc(SCC(=O)NC3CCCCC3C)n2C)cc1 (stereo not given),-17%,-11%,-14%,i,i,i
CN(C)c1cccc(-c2ncc(F)c(N3CCC(C(N)=O)CC3)n2)c1,nt,nt,nt,nt,i,?
CCc1ccc(CNC(=O)Cn2ccc3cc(S(=O)(=O)N4CCCCCC4)ccc32)cc1,0%,-28%,-14%,i,i,i
CN1C(=O)c2ccccc2Sc2ccc(NC(=O)NCc3cccc(Cl)c3)cc21,10µM*,-57%,nt,nt,i,i
COCCn1c(C)cc(C(=O)CSc2nc3ccccc3c(=O)n2Cc2ccco2)c1C,-3%,22%,15%,i,0.65µM*,?
COc1ccc(CCNC(=O)CSc2nnc3ccccn23)cc1,0.45µM*,3%,7%,i,i,i
CC(C)c1ccc(C2C3=C(CC(C)(C)CC3=O)NC3=C2C(=O)c2ccccc23)cc1 (stereo not given),?,-10%,?,14µM*,?,?
Cc1cccc(-n2cnc(C(=O)NNC(=S)Nc3ccc(Cl)cc3)c2)n1,-10%,-20%,-10%[11.3 µM],i,i,13µM*
Cc1cccc(-c2nnc(SCCC(=O)N3CCOCC3)o2)c1,0%,3%,-20%,i,?,i
CCCCN1CC(c2nc3ccccc3n2CCCCOc2cccc(C)c2C)CC1=O (stereo not given),?,11µM*,?,?,18µM*,i
CCn1c(SCC(=O)N2CCN(c3cccc(Cl)c3)CC2)nc2ccccc2c1=O,-34%,-21%,-8%,i,9.2µM*,i
O=C(C1CCCCN1S(=O)(=O)c1ccccc1)N1CCN(Cc2ccccc2)CC1 (stereo not given),3%,-15%,-5%,i,i,?
CCNC1=C(Cl)C(=O)c2ccccc2C1=O,?,13µM*,-23%,i,?,?
CCCc1nnc(NC(=O)Nc2ccccc2OC)s1,-3%,-12%,44%,i,18µM*,i
SMILES,TGFb inhibitor,HepG2 viability,ATXN2 expr inh,S2 tox,KB-V1 cytotox,KB-3-1 cytotox
CC(=O)c1ccc(-c2cc(F)cc3c2OC(CNC(=O)c2ccc[n+]([O-])c2)C3)s1 (stereo not given),nt,nt,nt,i,nt,nt
COc1ccc(C(=O)Nc2ccc(Cl)c(S(=O)(=O)N3CCOCC3)c2)cc1,-11%,-3%,?,?,7.3µM*,?
CCCCNC(=O)C1(C)CCCCN1Cc1ccccc1-c1ccccc1 (stereo not given),?,20µM*,?,i,?,?
O=C(NCc1nnc(SCc2ccc(F)cc2)n1-c1ccccc1)C12CC3CC(CC(C3)C1)C2,?,1%,-29%,?,13µM*,?
Cc1cccc2nc(-c3ccccn3)c(Nc3ccccc3)n12,?,-40%,?,?,6.5µM*,i
COc1ccc(S(=O)(=O)N(CCc2ccccc2)CC(=O)NCc2ccccc2)cc1OC,-21%,-17%,-24%,i,?,?
Cc1ccccc1NCc1nc2ccccc2n1CCOc1ccccc1,14µM*,-40%,1%,?,?,15µM*
O=C(CCl)NC(Cc1ccccc1)C(=O)OCC(=O)c1ccc(-c2ccccc2)cc1 (stereo not given),?,-61%,-22%,15µM*,i,i
Cc1cc(C)c(S(=O)(=O)N2CCCCC2CCNC(=O)C(=O)NCCN2CCOCC2)c(C)c1 (stereo not given),-3%,6%,2%,i,3.3µM*,i
COc1cc(SC)ccc1C(=O)N1CCN(c2ccccc2OC)CC1,-10%,-16%,-28%,i,16µM*,6.5µM*
COc1ccc(S(=O)(=O)N2CCN(C(=O)c3c(C)nn(-c4ccccc4)c3Cl)CC2)cc1,-2%,-30%,-15%,i,?,i
CC(C)C(=O)N(Cc1ccc(F)cc1)Cc1nc2ccccc2c(=O)[nH]1,-2%,20µM*,-6%,i,i,i
Cc1cc(C)c2c(C)nn(-c3ccccc3)c2n1,2%,-17%,4%,i,i,i
C=CCn1c(-c2oc3nc(-c4ccccc4)cc(-c4ccccc4)c3c2N)n[nH]c1=S,-6%,-2%,6%,nt,9.2µM*,i
CC(CNCCCn1ccc(NC(=O)OCc2ccccc2)nc1=O)c1ccccc1 (stereo not given),-6%,-6%,-25%,i,i,i
COc1cc(OC)c(NC(=O)C2=C(C)C(=O)OC23CCCCC3)cc1Cl,nt,-12%,nt,nt,nt,nt
Cc1ccccc1C(=O)N1c2ncnn2C2(CCCCC2)[C@@H]2CCCC[C@@H]21,-14%,-12%,-11%,i,i,i
Cc1nc(NCC2CCCO2)nc2c1C(=O)CC(C)(C)C2 (stereo not given),-5%,-9%,2%,i,21µM*,i
